Values joined by “and” are separate entries in the source; they are usually repeats but may differ in a detail not shown here. Equal values may be shown once. In all, about 5,500 compounds went through this assay and about 2,000 (36%) were called active. About 18% were inconclusive and are not listed. Cut-off read from the data, not from the text of the source: active = normalized growth mostly below about 0.91 (no sharp cut-off); inconclusive = no clear call, values can overlap the other calls; inactive = mostly above about 0.92. The list shows a part of the results.
Test: chemical genetic growth profiling, strain panel (AID 1159580);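 note: tested at 20 µM; growth read once vehicle control cultures reached saturation at 30 °C; 1 = growth at the plate median or of vehicle wells; lower values mean less growth of the strain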
Conditions: S. cerevisiae deletion strains, growth OD
[1] = locus YAL013W, strain DEP1, active compounds read low
[2] = locus YBR229C, strain ROT2, active compounds read low
[3] = locus YCL061C, strain MRC1, active compounds read low
[4] = locus YDL101C, strain DUN1, active compounds read low
[5] = locus YDL134C, strain PPH21, active compounds read low
[6] = locus YEL061C, strain CIN8, active compounds read low
[7] = locus YGR078C, strain PAC10, active compounds read low
[8] = locus YHR030C, strain SLT2, active compounds read low
[9] = locus YJR043C, strain POL32, active compounds read low
[10] = locus YKL190W, strain CNB1, active compounds read low
[11] = locus YLR039C, strain RIC1, active compounds read low
[12] = locus YLR262C, strain YPT6, active compounds read low
[13] = locus YMR307W, strain GAS1, active compounds read low
[14] = locus YNL153C, strain GIM3, active compounds read low
[15] = locus YNL322C, strain KRE1, active compounds read low

Measured: normalized growth

Cc1cc2c(cc1C)CSC(C)(c1ccc(F)cc1)SC2
inactive: [1] 0.994 | [2] 0.994 | [3] 0.993 | [4] 0.968 | [5] 0.997 | locus YDR150W, strain NUM1, active compounds read low 0.903 | [6] 1.02 | [7] 0.979 | [8] 0.952 | locus YHR087W, strain rtc3, active compounds read low 1.01 | [9] 0.982 | locus YJR075W, strain HOC1, active compounds read low 0.978 | [10] 0.992 | [11] 0.953 | locus YLR058C, strain SHM2 (second series), active compounds read low 1 | locus YLR085C, strain ARP6, active compounds read low 1.03 | [12] 0.961 | locus YML094W, strain GIM5, active compounds read low 1.01 | locus YMR219W, strain ESC1, active compounds read low 1.01 | locus YMR263W, strain SAP30, active compounds read low 0.947 | [13] 0.737 | [14] 0.986 | locus YNL298W, strain CLA4 (second series), active compounds read low 0.975 | [15] 1 | locus YNR030W, strain Alg12, active compounds read low 0.978 | locus YPL055C, strain LGE1, active compounds read low 1 | locus YPL241C, strain CIN2, active compounds read low 1.01 | locus YPR135W, strain CTF4, active compounds read low 0.946

COc1ccccc1OCC(O)COC(N)=O (stereo unspecified)
inactive: [1] 0.997 | locus YAL021C, strain ccr4, active compounds read low 0.991 | locus YAL026C, strain drs2, active compounds read low 0.99 | locus YAL030W, strain snc1, active compounds read low 0.996 | locus YBL061C, strain skt5, active compounds read low 0.989 | locus YBR009C, strain hhf1, active compounds read low 0.97 | locus YBR021W, strain FUR4, active compounds read low 1.02 | locus YBR023C, strain chs3, active compounds read low 0.966 | locus YBR171W, strain sec66, active compounds read low 0.981 | [2] 1 | locus YBR231C, strain swc5, active compounds read low 0.992 | locus YBR279W, strain paf1, active compounds read low 0.976 | locus YCL011C, strain gbp2, active compounds read low 0.979 | locus YCL016C, strain dcc1, active compounds read low 0.962 | locus YCL029C, strain bik1, active compounds read low 0.997 | [3] 0.973 | locus YCL069W, strain vba3, active compounds read low 0.996 | locus YCR088W, strain abp1, active compounds read low 0.985 | locus YDL005C, strain med2, active compounds read low 0.987 | locus YDL035C, strain GPR1, active compounds read low 1 | locus YDL040C, strain nat1, active compounds read low 0.992 | locus YDL074C, strain BRE1, active compounds read low 0.995 | [4] 0.997 | [5] 1.01 | locus YDL185W, strain tfp1, active compounds read low 0.957 | locus YDL192W, strain arf1, active compounds read low 0.977 | locus YDR001C, strain nth1, active compounds read low 0.991 | locus YDR069C, strain doa4, active compounds read low 0.996 | locus YDR101C, strain arx1, active compounds read low 1.04 | locus YDR137W, strain rgp1, active compounds read low 0.965 | locus YDR159W, strain sac3, active compounds read low 1.01 | locus YDR162C, strain NBP2, active compounds read low 1 | locus YDR195W, strain ref2 1.01 | locus YDR297W, strain sur2, active compounds read low 0.996 | locus YDR318W, strain mcm21, active compounds read low 0.993 | locus YDR334W, strain swr1, active compounds read low 0.978 | locus YDR335W, strain msn5, active compounds read low 0.993 | locus YDR388W, active compounds read low 1 | locus YDR392W, strain spt3, active compounds read low 0.918 | locus YDR502C, strain sam2, active compounds read low 0.997 | locus YEL003W, strain gim4, active compounds read low 1 | locus YEL037C, strain rad23, active compounds read low 0.985 | locus YEL061C, strain CIN8 (second series), active compounds read low 0.984 | [6] 0.98 | locus YER015W, strain faa2, active compounds read low 0.974 | locus YER016W, strain bim1, active compounds read low 1.02 | locus YER110C, active compounds read low 0.983 | locus YER111C, strain swi4, active compounds read low 0.981 | locus YER155C, strain BEM2 (second series), active compounds read low 1 | locus YER155C, strain BEM2, active compounds read low 0.993 | locus YER167W, strain BCK2, active compounds read low 0.99 | locus YFR010W, strain ubp6, active compounds read low 0.987 | locus YGL078C, strain dbp3, active compounds read low 0.984 | locus YGL086W, strain mad1, active compounds read low 1.02 | locus YGL167C, strain pmr1, active compounds read low 0.983 | locus YGL173C, strain kem1, active compounds read low 0.992 | locus YGL227W, strain vid30, active compounds read low 0.988 | locus YGL240W, strain doc1, active compounds read low 1.02 | locus YGL248W, strain PDE1, active compounds read low 0.999 | locus YGL253W, strain hxk2, active compounds read low 0.985 | [7] 1 | locus YGR135W, strain pre9, active compounds read low 0.961 | locus YGR229C, strain SMI1, active compounds read low 1 | locus YGR252W, strain gcn5, active compounds read low 0.988 | locus YHR013C, strain ard1, active compounds read low 0.952 | locus YHR027C, strain rpn1, active compounds read low 1 | [8] 0.996 and 1.06 | locus YHR079C, strain IRE1 (second series), active compounds read low 0.991 | locus YHR079C, strain IRE1, active compounds read low 1.05 | locus YHR094C, strain hxt1, active compounds read low 1 | locus YHR129C, strain ARP1, active compounds read low 1 | locus YHR142W, strain chs7, active compounds read low 0.965 | locus YHR200W, strain rpn10, active compounds read low 0.985 | locus YIL066C, strain RNR3, active compounds read low 1 | locus YIL073C, strain SPO22, active compounds read low 0.94 | locus YIL125W, strain kgd1, active compounds read low 0.999 | locus YIR030C, strain dcg1, active compounds read low 0.985 | locus YJL092W, strain hpr5, active compounds read low 0.984 | locus YJL095W, strain BCK1 (second series), active compounds read low 0.991 | locus YJL095W, strain BCK1, active compounds read low 0.991 and 1.03 | locus YJL115W, strain asf1, active compounds read low 0.975 | locus YJL129C, strain trk1, active compounds read low 0.972 | locus YJL134W, strain LCB3, active compounds read low 0.99 | locus YJL154C, strain vps35, active compounds read low 0.992 | locus YJL164C, strain tpk1, active compounds read low 0.97 | locus YJL166W, strain qcr8, active compounds read low 0.96 | locus YJL168C, strain set2, active compounds read low 1 | locus YJL187C, strain SWE1 (second series), active compounds read low 1 | locus YJL187C, strain SWE1, active compounds read low 0.99 | [9] 1.02 | locus YJR066W, strain TOR1, active compounds read low 0.984 | locus YKL009W, strain mrt4, active compounds read low 0.973 | locus YKL068W, active compounds read low 0.989 | locus YKL085W, strain MDH1 (second series), active compounds read low 0.982 | locus YKL085W, strain MDH1, active compounds read low 0.982 | locus YKL160W, strain elf1, active compounds read low 0.965 | [10] 0.976 | locus YKR001C, strain vps1, active compounds read low 1 | locus YKR026C, strain gcn3, active compounds read low 0.992 | locus YKR091W, strain srl3, active compounds read low 0.981 | locus YLL001W, strain dnm1, active compounds read low 0.968 | locus YLL026W, active compounds read low 0.995 | locus YLL041C, strain sdh2, active compounds read low 0.998 | locus YLR027C, strain aat2, active compounds read low 0.997 | [11] 0.941 | locus YLR058C, strain SHM2, active compounds read low 0.999 | locus YLR102C, strain apc9, active compounds read low 0.991 | locus YLR113W, strain HOG1, active compounds read low 1.02 | locus YLR221C, strain rsa3, active compounds read low 0.965 | locus YLR258W, strain gsy2, active compounds read low 0.974 | locus YLR262C, strain YPT6 (second series), active compounds read low 0.966 | [12] 0.985 | locus YLR268W, strain sec22, active compounds read low 0.99 | locus YLR320W, strain mms22, active compounds read low 0.964 | locus YLR330W, strain CHS5, active compounds read low 0.991 | locus YLR342W, strain FKS1 (second series), active compounds read low 1.01 | locus YLR342W, strain FKS1, active compounds read low 0.981 | locus YLR357W, strain rsc2, active compounds read low 0.963 | locus YLR370C, strain arc18, active compounds read low 0.987 | locus YLR371W, strain rom2, active compounds read low 1 | locus YLR384C, strain iki3, active compounds read low 0.979 | locus YLR418C, strain cdc73, active compounds read low 0.988 | locus YML016C, strain PPZ1, active compounds read low 1 | locus YML032C, strain rad52, active compounds read low 1 | locus YML120C, strain ndi1, active compounds read low 0.958 | locus YML124C, strain tub3, active compounds read low 0.988 | locus YMR058W, strain fet3, active compounds read low 0.991 | locus YMR078C, strain ctf18, active compounds read low 0.986 | locus YMR125W, strain sto1, active compounds read low 0.971 | locus YMR129W, active compounds read low 0.988 | locus YMR205C, strain PFK2, active compounds read low 0.964 | locus YMR223W, strain ubp8, active compounds read low 0.964 | locus YMR231W, strain pep5, active compounds read low 0.983 | [13] 1.02 | locus YNL067W, strain RPL9B, active compounds read low 0.986 | locus YNL071W, strain lat1, active compounds read low 0.982 | locus YNL128W, strain TEP1, active compounds read low 0.977 | [14] 1.01 | locus YNL183C, strain NPR1, active compounds read low 0.976 | locus YNL209W, strain ssb2, active compounds read low 0.984 | locus YNL233W, strain BNI4, active compounds read low 0.995 | locus YNL248C, strain rpa49, active compounds read low 0.985 | locus YNL250W, strain rad50, active compounds read low 0.967 | locus YNL271C, strain bni1, active compounds read low 0.977 | locus YNL298W, strain CLA4, active compounds read low 0.99 | locus YNL307C, strain MCK1, active compounds read low 0.999 | locus YNL322C, strain KRE1 (second series), active compounds read low 0.987 | [15] 0.997 | locus YNR049C, strain mso1, active compounds read low 0.99 | locus YNR052C, strain pop2, active compounds read low 0.992 | locus YOL006C, strain TOP1, active compounds read low 1.01 | locus YOL012C, strain htz1 0.742 | locus YOL147C, strain pex11, active compounds read low 0.987 | locus YOR001W, strain rrp6, active compounds read low 1.01 | locus YOR061W, strain CKA2, active compounds read low 1 | locus YOR069W, strain VPS5, active compounds read low 0.992 | locus YOR070C, strain gyp1, active compounds read low 0.988 | locus YOR080W, strain dia2, active compounds read low 0.987 | locus YOR083W, strain WHI5, active compounds read low 0.954 | locus YOR106W, strain vam3, active compounds read low 0.955 | locus YOR136W, strain idh2, active compounds read low 0.989 | locus YOR144C, strain elg1, active compounds read low 0.997 | locus YOR184W, strain ser1, active compounds read low 0.989 | locus YOR231W, strain MKK1, active compounds read low 1.04 | locus YOR265W, strain rbl2, active compounds read low 0.992 | locus YOR270C, strain vph1, active compounds read low 0.972 | locus YOR290C, strain snf2, active compounds read low 0.886 | locus YOR316C, strain cot1, active compounds read low 0.984 | locus YPL051W, strain arl3, active compounds read low 1.01 | locus YPL078C, strain atp4, active compounds read low 0.97 | locus YPL106C, strain sse1, active compounds read low 0.978 | locus YPL240C, strain hsp82, active compounds read low 0.996 | locus YPL256C, strain CLN2, active compounds read low 1.06 | locus YPR119W, strain clb2, active compounds read low 0.991 | locus YPR141C, strain kar3, active compounds read low 0.966 | locus YPR163C, strain tif3, active compounds read low 0.988 | locus YPR167C, strain met16, active compounds read low 0.995 | strain wtn01, active compounds read low 0.991

— PubChem BioAssay AID1159580 (chemical genetic matrix, 2015)
